Screening results (PubChem BioAssay)
ssDAF12 agonist – activators of S. stercoralis DAF-12 nuclear receptor. HEK293 ssDAF-12/GRIP1 lit1-tk-luc reporter, luminescence; % of 3 µM dafachronic acid response. activation, % at 6.8 µM. actives 1% (n = 370,000);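 active = activation above the mean over all tested compounds plus 3 SD, cut at about 0.9% in these data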;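 note: 0% = DMSO-only wells and 100% = 3 µM delta7-dafachronic acid wells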
hgDAF-12 ag – agonists of H. glycines DAF-12 nuclear receptor. AID 687014. activation, % at 6.8 µM. actives 1.8% (n = 370,000). HEK293 GAL4-hgDAF12 UAS-luciferase reporter, agonist luminescence; normalized to butyrate control;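 active = activation above a cutoff set at the mean of all screened compounds plus 3 SD, cut at about 10% in these data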;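 note: 0% = DMSO wells and 100% = sodium butyrate wells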
SMARCA2 activ – increases SMARCA2 function in MMTV reporter cells; MG213 cells, MMTV-luciferase reporter, dexamethasone, overnight; activation, % at 9.1 µM; actives 1% (n = 370,000); AID 652017; in the data active = activation above about 7.8%;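 note: 0% = vehicle wells and 100% = reference activator wells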
DAX1 inh-1 – blocks DAX1 repression of SF-1 activated StAR promoter; HEK293T StAR-luciferase reporter, SF-1/DAX-1 repression relief; inhibition, % at 6.8 µM; actives 1.1% (n = 370,000); AID 652010;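 active = inhibition above the mean over all tested compounds plus 3 SD, cut at about 3.6% in these data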;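 note: 0% = DAX-1 cells with DMSO and 100% = cells lacking DAX-1 with DMSO; higher inhibition means more luminescence from relief of DAX-1 repression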
hcDAF12 agonist – H. contortus DAF-12 activation, primary screen. actives 1.4% (n = 370,000). HEK293 hcDAF-12 lit1-tk-luc reporter, luminescence; 0% DMSO, 100% Δ7-dafachronic acid. activation, % at 6.8 µM. AID 652067;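 active = activation above the mean of all tested compounds plus 3 SD, cut at about 5.5% in these data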;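 note: 100% = response to 3 µM Δ7-dafachronic acid high control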
DAX1 inh-2 – inhibitors of human orphan nuclear receptor DAX1 (NR0B1). P51843. HEK293 Gal4-DAX1 luciferase reporter, luminescence. inhibition, % at 6.75 µM. actives 0.99% (n = 340,000). AID 504766;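 active = inhibition above the mean over all tested compounds plus 3 SD, cut at about 4.2% in these data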;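 note: 0% = DAX1-transfected cells with DMSO and 100% = empty-vector control cells with DMSO; inhibition shows as a rise in luminescence from relieved DAX1 repression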
Target sequence (P51843 207-470 limits assumed): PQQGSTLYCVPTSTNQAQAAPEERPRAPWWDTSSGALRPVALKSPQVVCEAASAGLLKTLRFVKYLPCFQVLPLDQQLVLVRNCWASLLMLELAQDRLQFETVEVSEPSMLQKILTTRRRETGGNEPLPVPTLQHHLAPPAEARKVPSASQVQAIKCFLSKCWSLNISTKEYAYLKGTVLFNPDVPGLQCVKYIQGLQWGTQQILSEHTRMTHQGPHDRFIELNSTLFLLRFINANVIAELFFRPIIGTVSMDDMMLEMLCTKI
SMARCA2 conf – confirmation of SMARCA2 (BRM) function activators. shares compounds with SMARCA2 activ. MG213 cells, MMTV-luciferase with dexamethasone, luminescence, overnight; MG213 cells expressing E1A, Rb sequestered; DMSO wells 0%, reference activator 100%. activation, % at 9.1 µM. actives 30% (n = 3,500). AID 652260;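 active = activation above its plate's cutoff, the mean activation of tested wells plus 3 SD, cut at about 7.9% in these data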
VP16 Luc act – counter-screen for SMARCA2 activators: GAL4-VP16 luciferase reporter activation; activation, % at 9.1 µM; shares compounds with SMARCA2 activ; AID 686939; actives 41% (n = 3,500); HEK293 GAL4-VP16 pG5luc reporter, luciferase luminescence; scaled: DMSO wells 0%, SAHA wells 100%;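 active = activation above the solvent-only control well mean plus 3 SD, averaged across control plates, cut at about 5.2% in these data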
An asterisk follows results filed as active; · = not tested or not shown. Sampled rows, rich in hits. Any-hit rate of the full collection: about 4.8%.

SMILES	ssDAF12 agonist	hgDAF-12 ag	SMARCA2 activ	DAX1 inh-1	hcDAF12 agonist	DAX1 inh-2	SMARCA2 conf	VP16 Luc act
COc1ccccc1Nc1ccc(C(=O)NCc2cccs2)cn1	-1	-1	-6	0	0	1	·	·
c1coc(-c2nnc(NC3=NCCC3)o2)c1	-1	8	8.8*	1	2	4	3	5.4*
C=CCNc1nc(NCCOC)c2sc(-c3ccccc3)cc2n1	-2	-1	-3	-4	-3	·	·	·
Cc1ccccc1CN1CCCCC(NC(=O)c2ccccc2C(F)(F)F)C1=O (configuration not stated)	-1	-5	-2	-1	-4	·	·	·
O=C(c1cnn2cccnc12)N1CCN(c2ccccc2)CC1	-1	6	13*	3	4	1	2	2
Cc1cccc2nc(CSc3nnc4ccccn34)cn12	0	12*	8.4*	4	5.8*	2	9.9*	12*
CCOC(=O)c1sc(-c2ccccc2)cc1N	0	6	9.0*	1	2	2	6	6.4*
CC(=O)Nc1cc2c3ccccc3ccc2c2ccccc12	-1	3	-2	-1	0	1	·	·
C/C(=N/NC(=O)Nc1ccccc1)c1ccc(C)cc1	-1	-2	8.7*	0	-2	2	3	0
CSc1ccccc1C(=O)Nc1cc(C)cc(C)c1	-1	2	9.3*	0	-3	-1	5	1
CC(C)(C)c1ccc(-c2nnc(SCc3cccc4ccccc34)n2Cc2ccco2)cc1	-1	1	-7	0	-2	·	·	·
CCOC(=O)c1nn(-c2ccccc2)cc1O	-1	0	3	1	1	1	·	·
COc1ccc2ccccc2c1C=Nn1c(-c2cc(-c3ccccc3)n[nH]2)n[nH]c1=S	0	0	-2	0	-1	·	·	·
CCOc1ccc(C(=O)NCC(C)CN(C)C)cc1OCC (configuration not stated)	-1	3	9.4*	0	0	0	-2	2
O=C(/C=C/c1ccc(Cl)cc1)Nc1cc(S(=O)(=O)N2CCOCC2)ccc1N1CCOCC1	-1	-4	8.2*	-2	-1	0	2	0
CCN(CC)S(=O)(=O)c1cccc(-c2nc3n(n2)Cc2ccccc2-3)c1	-2	3	3	1	0	0	·	·
CCOc1ccc(NC(=O)C(c2ccccn2)N(C(=O)CCl)c2ccc(OC)cc2)cc1 (configuration not stated)	2.4*	11*	9.7*	0	10*	1	8	4
COc1c(C(=O)Nc2nccs2)ccc2ccccc12	-1	9	10*	1	5	3	10*	11*
Cc1ccc(-c2nnc(-c3cccs3)o2)cc1	1.4*	11*	10.0*	4.4*	8.8*	2	8.2*	9.2*
Cc1ccc(/C=N/Nc2nc(C(C)(C)C)cs2)o1	0	5	0	0	4	-1	·	·
CCOC(=O)[C@]12CCCCC/C=C\1N(CCc1ccc(Cl)cc1)C(=O)[C@H]2CC(=O)N1CCOCC1	-2	-2	-1	-1	-1	·	·	·
CCN(CC)CCNC(=O)Cc1c(C(=O)O)n(C)c2ccccc12	-1	2	9.5*	-1	-2	2	-1	0
CC1CCCN(CCCNC(=O)c2cc3c(Cl)nc4ccccc4c3s2)C1 (configuration not stated)	-1	2	15*	1	0	0	26*	2
CCN(CC)CCn1c(NCc2nc3ccccc3n2Cc2ccccc2)nc2ccccc21	-2	-4	9.0*	-1	-2	0	4	5.5*
O=C(CSc1nnc(-c2cccnc2)n1-c1ccccc1)c1ccccc1Cl	0	4	8.6*	0	-1	·	2	1
SMILES	ssDAF12 agonist	hgDAF-12 ag	SMARCA2 activ	DAX1 inh-1	hcDAF12 agonist	DAX1 inh-2	SMARCA2 conf	VP16 Luc act
N/C(=N\OC(=O)c1ccc(Cl)cc1Cl)c1ccncc1	-1	7	12*	1	1	-1	11*	20*
CCn1c(/C=N/Nc2ccc(C(=O)O)cc2)nc2ccccc21	-1	-1	0	0	1	1	·	·
Cc1cc(C(=O)O/N=C(\N)c2ccncc2)ccc1[N+](=O)[O-]	-1	5	14*	1	-1	4.4*	6	5.2*
O=C(Nc1sc2c(c1C(=O)NCc1ccco1)CCCC2)c1ccc2c(c1)OCO2	-2	4	8.9*	1	1	1	4	8.3*
Cc1ccc(CN2CCCCC(NC(=O)Cc3cccs3)C2=O)cc1 (configuration not stated)	-1	-4	-3	0	-1	·	·	·
CCc1ccc(Nc2ncccc2C#N)cc1	0	3	-2	0	5	-1	·	·
COc1ccc(N2CCN(CCNS(=O)(=O)c3ccc(F)cc3)CC2)cc1	-2	-1	2	-1	0	·	·	·
COc1cccc(CNS(=O)(=O)c2c(C)[nH]c(C)c2C(=O)N2CCCCC2)c1	-1	-1	13*	0	-1	0	-2	0
COc1ccc(NC(=O)C/C(C)=N/NC(=O)c2ccccn2)c(OC)c1	0	12*	10.0*	3	4	1	2	5.8*
CCOc1ccc(C(=O)N/N=C/c2ccc(SC)cc2)cc1	-1	3	-2	0	-2	0	·	·
COc1cc(O)c(C(CC(=O)N2CCC(C)CC2)c2ccc3c(c2)OCO3)c(OC)c1 (configuration not stated)	-2	3	·	·	-2	·	·	·
CC(=O)c1cc(-c2ccc3nonc3c2)c(=O)n2c1CCC2	-1	-3	0	-1	-1	·	·	·
COC(=O)C1CCCN(C(=O)C2CCN(S(=O)(=O)c3cccc4cccnc34)CC2)C1 (configuration not stated)	-2	3	-5	1	-5	·	·	·
CC1(C)COC(c2cc3c(cc2Br)OCO3)OC1	-1	-1	8.1*	0	0	0	-1	-2
